Results published in PubChem BioAssay (NCATS).
Inconclusive results are not listed. Active and inactive are the calls of the source. Calls come from the whole dose curve; as a rule, active = well fitted curve in the direction sought with a large enough effect; inconclusive = small, poorly fitted or top-dose-only effect, or another doubt; inactive = no such curve, though single readings can be large; an effect the other way counts as inactive or inconclusive.

Key:
[1] = target: Calcium and integrin-binding protein 1 (Homo sapiens) (UniProt Q99828); assay: Primary qHTS for Identification of Calcium Integrin Binding Protein 1 (CIB1) Competitor (AID 1508620);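 note: GST tagged CIB1 binding a fluorescein labelled alphaIIb integrin peptide tracer; top concentration of the series differs between compounds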
Outline: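 CIB1-GST (1 uM final) and compound incubated 15 min at room temperature before adding FITC-alphaIIb peptide tracer (100 nM final). Competition for binding read by fluorescence polarization (ex 480, em 540) after another 15 min at room temperature.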

[2] = Primary qHTS for inhibitors of nuclear receptor binding SET domain protein 2 (NSD2) in an isogenic RCH-ACV NSD2 p.E1099K mutant (9B) (AID 1645876); note: nearly all actives have a fitted effect of over 70% in size
[3] = Primary qHTS for inhibitors of nuclear receptor binding SET domain protein 2 (NSD2) in an RCH-ACV wild type WT cells (2C) (AID 1645877); note: nearly all actives have a fitted effect of over 70% in size
% is set by controls: 0 for no effect and ±100 for the full control effect.

Chain of Calcium and integrin-binding protein 1 (Homo sapiens) (Q99828 whole entry, looked up): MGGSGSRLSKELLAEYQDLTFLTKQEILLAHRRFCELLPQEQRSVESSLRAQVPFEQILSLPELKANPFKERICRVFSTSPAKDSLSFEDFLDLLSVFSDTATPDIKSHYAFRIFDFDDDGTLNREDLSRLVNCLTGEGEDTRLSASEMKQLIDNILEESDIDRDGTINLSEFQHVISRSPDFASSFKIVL

CC1=CC(=O)CC(C)(C)C1CCC(C)O[C@@H]1O[C@H](CO)[C@@H](O)[C@H](O)[C@H]1O (stereo not given in full)
inactive: Potency [1] | Potency [2] | Potency [3]

C[C@@H]1O[C@@H](O[C@H]2[C@H](O[C@H]3[C@H](O[C@H]4CC[C@@]5(C)C(CC[C@]6(C)C5CC=C5[C@@H]7CC(C)(C)CC(=O)[C@]7(C)CC[C@]56C)[C@@]4(C)CO)O[C@H](C(=O)O)[C@@H](O)[C@@H]3O)O[C@H](CO)[C@H](O)[C@@H]2O)[C@H](O)[C@H](O)[C@H]1O (stereo not given in full)
inactive: Potency [1] | outcome [2] inactive [at 9.23 µM] | outcome [3] inactive [at 9.23 µM]

C[C@H]1[C@@H](O)[C@H](O)C2[C@]3(C)C([C@@H](O)[C@H]4OC(=O)[C@@H]1[C@@]24C)[C@](C)(O)C=C[C@H]3O[C@@H]1O[C@H](CO)[C@@H](O)[C@H](O)[C@H]1O (stereo not given in full)
inactive: Potency [1] | Potency [2] | Potency [3]

C/C(=C\CO)CC/C=C(\C)C(=O)O[C@@H]1O[C@H](CO)[C@@H](O)[C@H](O)[C@H]1O
inactive: Potency [1] | Potency [2] | Potency [3]

Cn1cc(Nc2cnccc2C(=O)O)c2cccnc21
inactive: Potency [1] | Potency [2] | Potency [3]

CC(=O)O[C@@H]1[C@H](O[C@@H]2O[C@H](CO)[C@@H](O)[C@H](O)[C@H]2O)[C@@H](O[C@@H]2O[C@@H](C)[C@H](O)[C@@H](O[C@@H]3O[C@H](CO)[C@@H](O)[C@H](O)[C@H]3O)[C@H]2O)[C@H](OC(=O)[C@]23CCC(C)(C)C[C@H]2C2=CCC4[C@@]5(C)C[C@H](O)[C@H](O[C@@H]6O[C@H](C(=O)O)[C@@H](O)[C@H](O)[C@H]6O)[C@@](C)(C(=O)O)C5CC[C@@]4(C)[C@]2(C)CC3)O[C@@H]1C (stereo not given in full)
inactive: activity change, negative = inhibition [1] -1.12% [at 12.4 µM] | activity change, negative = viability loss [2] -4.25% [at 9.23 µM] | activity change, negative = cell killing [3] -3.72% [at 9.23 µM]

COc1ccc(/C=C/C(=O)O[C@@H]2[C@@H](O[C@@H]3O[C@H](CO)[C@@H](O)[C@H](O)[C@H]3O)[C@@H](O)[C@H](O[C@H]3C4C=CO[C@@H](O[C@@H]5O[C@H](CO)[C@@H](O)[C@H](O)[C@H]5O)C4[C@@]4(CO)O[C@@H]34)O[C@H]2C)cc1 (stereo not given in full)
inactive: Potency [1] | activity change, negative = viability loss [2] -15.4% [at 9.23 µM] | activity change, negative = cell killing [3] -20.7% [at 9.23 µM]

CNc1nc(Cc2ccccc2)nc2c1CCNC[C@@H]2C
inactive: Potency [1] | Potency [2] | Potency [3]

COc1cc(/C=C/C(=O)O[C@H]2C[C@@H]3C(C(=O)O)=CO[C@@H](O[C@@H]4O[C@H](CO)[C@@H](O)[C@H](O)[C@H]4O)[C@@H]3[C@H]2C)ccc1O
inactive: Potency [1] | Potency [2] | Potency [3]

COc1cc(/C=C/C(=O)O[C@H]2[C@H](O)[C@@H](CO)O[C@@]2(CO)O[C@H]2O[C@H](CO)[C@@H](O)[C@H](O)[C@H]2O)cc(OC)c1O
inactive: Potency [1] | Potency [2] | Potency [3]

H-DPPDPDRFYGMM-NH2
inactive: Potency [1] | Potency [2] | Potency [3]

C[C@H]1CC[C@@]2(OC1)O[C@H]1CC3C4CC[C@H]5C[C@@H](O)CC[C@]5(C)C4CC(=O)[C@]3(C)[C@H]1[C@@H]2C (stereo not given in full)
inactive: Potency [1] | Potency [2] | Potency [3]

CC1(C)CC[C@]2(C(=O)O)CC[C@]3(C)C(=CCC4[C@@]5(C)C(=O)C[C@H](O)[C@@](C)(CO)C5CC[C@]43C)[C@@H]2C1 (stereo not given in full)
inactive: Potency [1] | Potency [2] | Potency [3]

Cc1cc(-n2c(=O)[nH]c(=O)n(C)c2=O)ccc1Oc1ccc(SC(F)(F)F)cc1
inactive: Potency [1] | Potency [2] | Potency [3]

C[C@@H]1O[C@@H](OC2C(O[C@H]3[C@H](O[C@H]4CC[C@@]5(C)C(CC[C@]6(C)C5CC=C5C7CC(C)(C)CC(O)[C@]7(C)CC[C@]56C)C4(C)C)O[C@H](C(=O)O)[C@@H](O)[C@@H]3O)OC(CO)C(O)C2O)[C@H](O)[C@H](O)[C@H]1O (stereo not given in full)
inactive: Potency [1] | activity change, negative = viability loss [2] 3.07% [at 9.23 µM] | outcome [3] inactive [at 9.23 µM]
